Source: PubChem BioAssay

Each molecule was assayed against Fibroblast growth factor 10 (Homo sapiens) (UniProt O15520) (assay: FGF10 binders on small-molecule microarrays, primary screen, biochemical, small-molecule microarray, 635 nm fluorescence (AID 1102)). Details: FGF10 binding, fluorescence 635 nm, higher = more signal.
Sequence of Fibroblast growth factor 10 (Homo sapiens) (O15520 whole entry, looked up): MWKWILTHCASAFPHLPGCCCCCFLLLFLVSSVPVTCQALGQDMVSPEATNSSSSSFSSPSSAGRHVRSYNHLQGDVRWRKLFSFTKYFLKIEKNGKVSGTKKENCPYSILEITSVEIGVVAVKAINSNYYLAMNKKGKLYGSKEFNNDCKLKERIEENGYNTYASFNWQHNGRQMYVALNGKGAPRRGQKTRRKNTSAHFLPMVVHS

Question: How did the composite z-score turn out when `C=CCNC(=O)[C@H]1[C@@H]2C(=O)O[C@@H](c3ccccc3)[C@@H](c3ccccc3)N2[C@@H](c2ccc(O)cc2)[C@]12C(=O)N(C(=O)OCCOC)c1ccc(C#Cc3ccc(OC)cc3)cc12` was run?
Answer: 0.88

Question: With `O=C1OC[C@@H](c2ccccc2)n2cc(/C=C/c3ccccc3)cc21` as the molecule, how does the composite z-score read?
Answer: -0.256

Question: `COc1c(C)cc(-c2nc(-c3ccccc3)c3c(c2C)CO[Si]3(C(C)C)C(C)C)cc1C` was tested. Which composite z-score did it give?
Answer: 0.295

Question: Which composite z-score does the source give for `C=C(CCCC)/C(=C/C[C@@H](OC(C)=O)c1cccc(OCCO)c1)c1cc(C(=O)OC)ccc1OC` here?
Answer: -0.004

Question: How did the composite z-score turn out when `CC1CC/C=C\[C@H]2OC34C=CCN(C(C)C)C(=O)[C@H]3N(C(C)CO)C(=O)[C@@H]4C2C(=O)O1` (stereo not given in full) was run?
Answer: -0.171

Question: `CCCCC(=C=CC[C@@H](O)c1ccc(OCCO)cc1)CCO` was tested. Which composite z-score did it give?
Answer: 0.701

Question: With `COc1ccc(C(=O)Nc2ccc(CN3C(=O)[C@]4(O[C@H](CC(=O)N(CCO)Cc5ccccc5)[C@@H]([Si](C)(C)c5ccc(OC)cc5)[C@@H]4C)c4ccccc43)cc2)cc1` as the molecule, how does the composite z-score read?
Answer: 1.34

Question: With `COC(=O)[C@@]1(Cc2ccc(F)cc2)[C@H]2c3cc(C(=O)N(C)C)n(Cc4ccc(C(F)(F)F)nc4)c3C[C@H]2CN1C(=O)c1ccccc1` as the molecule, how does the composite z-score read?
Answer: 0.776

Question: For `O=C(NCCN1CCOCC1)[C@@H]1c2ccccc2C(=O)N(CC23CC4CC(CC(C4)C2)C3)[C@H]1c1ccc(CO)cc1`, which composite z-score is on record?
Answer: 1.33

Question: `CO[C@H]1O[C@H](CO)[C@@H](OC(=O)Nc2cccc(F)c2)[C@H](OC(=O)Nc2ccc3c(c2)OCO3)[C@@H]1OC(=O)Nc1ccc2c(c1)OCO2` was tested. Which composite z-score did it give?
Answer: 1

Question: For `CN(C)CCCCCCNC(=O)[C@@H]1C[C@@H]2C(=O)N[C@@H](CCCC[N+](C)(C)C)C(=O)N2[C@@H]1c1cccc(OCCO)c1`, which composite z-score is on record?
Answer: -1.11

Question: With `CN(C)C(=O)[C@]1(CCS(=O)(=O)c2ccccc2)N=C(c2ccc(OCCCO)cc2)O[C@@H]1c1ccccc1CN=[N+]=[N-]` as the molecule, how does the composite z-score read?
Answer: 1.26

Question: For `CN1C(=O)C2C=CC(C(O)c3ccc([N+](=O)[O-])cc3)N(Nc3ccccc3)C2C1=O` (stereo not given), which composite z-score is on record?
Answer: 0.898

Question: For `CCOC(=O)C[C@H]1[C@H](OC(=O)c2ccccc2-c2ccccc2)[C@@H](NC(=O)CC(C)C)c2cc(OCCCO)ccc2N1C(=O)c1ccccc1`, which composite z-score is on record?
Answer: 0.625

Question: Which composite z-score does the source give for `O=C1C2C=CC(C(O)C3CC=CCC3)N(Nc3ccc([N+](=O)[O-])cc3)C2C(=O)N1c1ccccc1` (stereo not given) here?
Answer: 1

Question: With `COc1cccc(C)c1NC(=O)O[C@H]1[C@H](OC(=O)Nc2ccc3c(c2)OCO3)[C@H](OC(=O)Nc2ccc3c(c2)OCO3)[C@@H](OC)O[C@@H]1CO` as the molecule, how does the composite z-score read?
Answer: 1.39

Question: Which composite z-score does the source give for `CC(C)(C)OC(=O)CC[C@]1(C(N)=O)N=C(c2ccc(OCCCO)cc2)O[C@H]1c1ccccc1N=[N+]=[N-]` here?
Answer: 1.5

Question: With `C=CCN1C(=O)[C@]2(O[C@H](CCO)[C@@H]([Si](C)(C)c3ccc(OC)cc3)[C@@H]2C)c2cc(N3C(=O)c4ccccc4Oc4ccccc43)ccc21` as the molecule, how does the composite z-score read?
Answer: 0.402

Question: Which composite z-score does the source give for `C=C(/C=C\CNS(=O)(=O)c1ccc(C)cc1)[C@H](O)[C@H]1CCCN1S(=O)(=O)c1ccccc1[N+](=O)[O-]` here?
Answer: 0.598

Question: With `COC(=O)[C@@]1(Cc2ccc(F)cc2)[C@H]2c3cc(C(=O)N4CCCC4)n(C[C@H](O)CO)c3C[C@H]2CN1C(=O)c1ccccc1` as the molecule, how does the composite z-score read?
Answer: 0.0396

Question: Which composite z-score does the source give for `O=C1O[C@H](c2ccccc2)[C@H](c2ccccc2)N2[C@H]1[C@@H](C(=O)O)[C@]1(C(=O)Nc3ccccc31)[C@H]2c1ccc(OCCO)cc1` here?
Answer: 0.141

Question: For `COc1ccc(CCNC(=O)[C@@H]2c3ccccc3C(=O)N(C(C)C)[C@H]2c2ccc(CO)cc2)cc1`, which composite z-score is on record?
Answer: -1.05

Question: For `O=C1O[C@@H](c2ccccc2)[C@@H](c2ccccc2)N2[C@@H](c3ccc(OCCO)cc3)[C@]3(C(=O)Nc4ccc(C#CC5=CCCCC5)cc43)[C@@H](C(=O)Nc3nc4ccccc4s3)[C@H]12`, which composite z-score is on record?
Answer: 1.01

Question: With `C=C(COC)C(=O)CC[C@@H](OC(=O)c1ccccc1-c1ccccc1C(=O)O)c1ccccc1OCCO` as the molecule, how does the composite z-score read?
Answer: 1.65

Question: For `CCOC(=O)C[C@H]1[C@H](OC(=O)Cc2ccc3c(c2)OCO3)[C@@H](NC(=O)CC(C)C)c2cc(OCCCO)ccc2N1C(=O)c1ccc2ccccc2n1`, which composite z-score is on record?
Answer: 0.891

Question: For `COC(=O)Cn1c(C(=O)N(C)C)cc2c1C[C@H]1CN(C(=O)c3ccccc3)[C@@](Cc3ccccc3)(C(=O)OC)[C@@H]21`, which composite z-score is on record?
Answer: -0.482

Question: Which composite z-score does the source give for `C[C@@]1([C@@H](NS(=O)(=O)c2cccc3cccnc23)c2ccc(-c3ccccc3)cc2)C[C@H]1C1CCCCC1` here?
Answer: -0.0983

Question: For `COCCOC(=O)N1C(=O)[C@@]2(c3cc(C#CCC(C(=O)OC)C(=O)OC)ccc31)[C@H](C(N)=O)[C@H]1C(=O)O[C@H](c3ccccc3)[C@H](c3ccccc3)N1[C@@H]2c1ccccc1OCCO`, which composite z-score is on record?
Answer: 1.37

Question: For `CN1C(=O)C2CC=C(C3=CCO[C@@H]3[C@H]3CCCN3S(=O)(=O)c3ccccc3[N+](=O)[O-])CC2C1=O` (stereo not given in full), which composite z-score is on record?
Answer: 0.447

Question: For `COc1cccc(C)c1NC(=O)O[C@H]1[C@H](OC(=O)Nc2ccccc2)[C@@H](OC(=O)Nc2ccccc2)[C@@H](OC)O[C@@H]1CO`, which composite z-score is on record?
Answer: 1.34

Question: For `COCCCNC(=O)[C@@]1(c2ccc([N+](=O)[O-])cc2)CC(=O)N(C2CCCCC2)[C@@H]1c1ccc(CO)cc1I`, which composite z-score is on record?
Answer: 0.453

Question: Which composite z-score does the source give for `CO[C@H]1O[C@H](CO)[C@@H](OC(=O)Nc2cccc(F)c2)[C@H](OC(=O)c2cc3ccccc3[nH]2)[C@H]1OC(=O)c1cc2ccccc2[nH]1` here?
Answer: 0.284

Question: With `C=C(COC)/C(=C/C[C@@H](OC(C)=O)c1cccc(OCCO)c1)c1cnc2ccccc2c1` as the molecule, how does the composite z-score read?
Answer: 1.56

Question: With `CCCC[C@@H](O)C1=C(C)Cn2c(=O)n(-c3ccccc3)c(=O)n2[C@H]1CO` as the molecule, how does the composite z-score read?
Answer: 0.132

Question: Which composite z-score does the source give for `CCCCC(=C=CC[C@@H](O)c1ccccc1OCCO)C[C@@H](O)c1ccccn1` here?
Answer: 0.473
